# CIT2 TOR yeast: modulators of TOR pathway CIT2-GFP in S. cerevisiae; 320,000 compounds, 0.065% hits; GFP response vs DMSO, % at 10 µM; S. cerevisiae CIT2-GFP strain, flow cytometry, 3 h; 100 means same as DMSO wells;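 active = GFP response relative to DMSO above a set limit, near the screen mean plus 3 SD, cut at about 150% in these data; inconclusive = Fewer than 70 cells measured for a yeast strain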;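 note: ratio of well median GFP fluorescence to mean of DMSO wells on the plate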
# MEP2-GFP yeast: yeast TOR pathway MEP2-GFP modulation; 330,000 compounds, 0.51% hits; S. cerevisiae MEP2-GFP strain, flow cytometry GFP, 3 h; 100% = DMSO control level; GFP response vs DMSO, % at 10 µM;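 active = GFP response versus DMSO above a set limit, roughly screen mean plus 3 SD, cut at about 180% in these data; inconclusive = fewer than 70 cells counted for a yeast strain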;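 note: median GFP fluorescence of the barcode-gated MEP2-GFP cells per well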
# Pemphigus Ab inh: human desmoglein-3 autoantibody binding inhibition; P32926; DSG3-coupled beads, scFv-anti-DSG3-GFP binding, flow cytometry; active compounds read low; binding (percent of control), % at 10 µM; 310,000 compounds, 0.48% hits; AID 588358;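 active = binding more than 3 SD below its plate's average and above zero; inconclusive = below that plate limit but binding exactly zero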;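 note: hits lower antibody fragment binding to DSG3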
# AGP1 TOR yeast: yeast TOR pathway AGP1-GFP modulation | S. cerevisiae AGP1-GFP multiplex flow cytometry, 3 h; GFP as percent of DMSO wells | GFP response vs DMSO, % at 10 µM | 320,000 compounds, 0.02% hits;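 active = GFP response relative to DMSO above a set limit, near screen average plus 3 SD, cut at about 150% in these data; inconclusive = fewer than 70 cells counted for the yeast strain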;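 note: median GFP channel fluorescence of the gated AGP1 strain per well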
# RPL19A TOR yeast: yeast TOR pathway RPL19A-GFP modulation | S. cerevisiae RPL19A-GFP strain, flow cytometry, 3 h; active compounds read low | percent response vs DMSO, % at 10 µM | 330,000 compounds, 0.3% hits;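 active = percent response vs DMSO below 50%; inconclusive = fewer than 70 events counted for the yeast strain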;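 note: median channel GFP fluorescence of the barcoded RPL19A-GFP strain; ratio of sample median GFP to plate DMSO average so 100% = DMSO; lower means less RPL19A-GFP as with rapamycin TOR inhibition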
# LAP4-GFP MLPCN: alters LAP4-GFP fluorescence in TOR pathway yeast screen; S. cerevisiae LAP4-GFP multiplex, flow cytometry GFP, 3 h; median GFP as percent of DMSO wells; GFP response vs DMSO, % at 10 µM; 320,000 compounds, 0.34% hits; AID 2023;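 active = GFP response vs DMSO above a set limit, about the screen mean plus 3 SD, cut at about 150% in these data; inconclusive = under 70 cell events counted for the yeast strain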
# * hit, by the source's call; ? = inconclusive; nt = no result given; [ ] = remark or other dose. A selection: hits, their analogues and other compounds. The true share with any hit is near 1.2%.
SMILES,CIT2 TOR yeast,MEP2-GFP yeast,Pemphigus Ab inh,AGP1 TOR yeast,RPL19A TOR yeast,LAP4-GFP MLPCN
COc1ccc(Nc2nc(-c3cccc([N+](=O)[O-])c3)nc3ccccc23)c(OC)c1,104,110,130,105,109,116
COc1ccc(C2Nc3ccc4ccccc4c3-c3c2c(=O)oc2ccccc32)cc1 (configuration not stated),91,114,119,86,79,87
COc1ccc(OC)c(Nc2cc(C)nc3nc(C)nn23)c1,90,99,82*,98,99,107
CNC(=O)c1cccc(N2CCCC2=O)c1,83,89,99,95,99,88
O=c1cc(N2CCN(c3ccccc3Cl)CC2)[nH]c(=O)n1Cc1ccc(F)cc1,101,102,85,106,96,112
CC(=O)NCCC(=O)Nc1nc2ccc(Oc3ccccc3)cc2s1,95,108,nt,101,103,102
O=C(Nc1ccccc1N1CCOCC1)c1cc(=O)[nH]c2ccccc12,99,100,nt,102,102,105
COc1cc2ccccc2cc1C(=O)Nc1ccc(Cl)cn1,102,104,102,97,107,84
CN(C)/C=C/C(=O)c1cnc(-c2ccccn2)s1,97,89,104,89,100,99
Cc1nc(Nc2ccccc2O)c2oc3ccccc3c2n1,110,106,80*,98,101,93
COc1ccc(C(=O)Nc2ccc(NC(=O)c3cnccn3)cn2)cc1,nt,105,72*,94,97,99
CCCCNC(=O)CCc1c(C)nc2nc(-c3cc(OC)cc(OC)c3)nn2c1C,98,98,-1.6*,100,98,98
O=[N+]([O-])c1cc([N+](=O)[O-])c2cc3ccccc3nc2c1,96,105,89,97,101,189*
N#CCOc1ccccc1/C=C/c1nc2ccccc2c(=O)[nH]1,?,243*[may fluoresce violet],107,?,24*[may fluoresce violet],61
O=C1Nc2ccc(Br)cc2/C1=C/C1CC=CCC1 (configuration not stated),97,91,101,90,79,192*
O=C(CNC(=S)NC(=O)c1ccccc1Br)c1ccccc1,109,108,6.1*,95,106,93
CS(=O)(=O)c1nc(-c2ccc(F)cc2)cc(C(F)(F)F)n1,nt,nt,85,nt,nt,nt
COc1ccc(S(=O)(=O)N(CC(=O)N2CCOCC2)c2ccc(F)cc2)cc1OC,?,221*[may fluoresce red and violet],95,?,?,80
COc1ccc(CNC(=O)C2CCCN2S(=O)(=O)c2ccc(C)cc2)cc1 (configuration not stated),89,93,nt,97,97,103
Cc1nn(-c2ccccn2)c2c1C(=O)CC(C)(C)C2N=[N+]=[N-] (configuration not stated),nt,nt,112,nt,nt,nt
CSc1ccc(CNC(=O)Cc2ccc(NC(=O)C3=C(C)OCCS3)cc2)cc1,111,98,54*,109,101,98
CN1CCSc2ccc(C(=O)NCc3cccc(Br)c3)cc21,88,106,97,92,104,123
O=C(CCC(=O)N/N=C/c1ccc(Br)s1)NCc1ccccc1,96,103,107,92,100,83
O=C(NCC1CCCO1)c1nn2c(C(F)(F)F)cc(-c3cc(Br)cs3)nc2c1Br (configuration not stated),?,231*[may fluoresce violet],91,?,44*[may fluoresce violet],67
CCOC(=O)c1[nH]cnc1C(=O)Nc1ccc([N+](=O)[O-])cc1,?,761*[may fluoresce violet],95,?,33*[may fluoresce violet],60
Cc1c(C(=O)N2CCOCC2)oc2c1C(=O)CC(C)(C)C2,95,98,93,92,96,93
COC(=O)c1ccc(C2C(C(=O)c3ccco3)=C(O)C(=O)N2CC2CCCO2)cc1 (configuration not stated),115,105,98,115,106,106
O=S(=O)(c1ccc(F)cc1)N(CCO)CC(O)Cn1c2ccccc2c2ccccc21 (configuration not stated),92,103,98,97,103,101
COc1ccc2c(c1)C(CC(=O)NN)CCC2 (configuration not stated),nt,nt,102,nt,nt,nt
